Data as given in PubChem BioAssay AID588473 (Sanford-Burnham Center for Chemical Genomics, 2011).
The campaign covered roughly 350,000 compounds. About 1,600 (0.46%) were called active.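 How the source made its calls: active means activation of at least 50%, plus an integration ratio under a set limit after plate pattern correction; inactive means the rest.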 The sample as a whole holds a higher share of actives than the screen did.

Tested on: CRF-binding protein / CRF receptor 2 complex (human)
Test: agonists of CRF-BP/CRF-R2 complex, primary screen, cell-based, HEK293, calcium dye fluorescence, uHTS (AID 588473);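 further: plate controls were neutral control wells without compound for no effect and CRF at EC100 for full effect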
Conditions: calcium dye fluorescence (FLIPR), at 13.2 µM, stronger effect = higher value, percent of saturating CRF peptide response

Question: How did the activation turn out when CC(C)CC(O)C1CCN(C(=O)CCc2nnc(-c3ccc4c(c3)OCO4)o2)CC1 (configuration not stated) was run?
Answer: Its activation is -0.38% (inactive).

Question: With Cc1cccc(C(=O)N2CCN(S(=O)(=O)N3CCCCC3)CC2)c1 as the compound, how does the activation read?
Answer: Its activation is -0.46% (inactive).

Question: For Cc1cc(S(=O)(=O)c2cc3ccc(O)c(C)c3oc2=O)ccc1F, which activation is on record?
Answer: Its activation is 91.1% (active).

Question: CCCCn1c(=S)[nH]c2ncccc2c1=O was tested. Which activation did it give?
Answer: The activation was 2.09% (inactive).

Question: COc1ccccc1C(=O)Nc1ccccc1C(=O)Nc1ccccc1 was tested. Which activation did it give?
Answer: The activation was 0.57% (inactive).

Question: For COc1ccc(-c2[nH]ncc2CN(C)Cc2cc(C)[nH]n2)c(F)c1, which activation is on record?
Answer: Its activation is -4.41% (inactive).

Question: CC(C)OC(=O)C(C#N)c1nc2ccccc2nc1N1CCN(Cc2ccccc2)CC1 (configuration not stated) was tested. Which activation did it give?
Answer: The activation was 4.17% (inactive).

Question: How did the activation turn out when CC1=CC2=NC(=O)/C(=C/c3coc4ccccc4c3=O)C(=N)N2O1 was run?
Answer: Its activation is 147% (active).

Question: How did the activation turn out when CSc1ccccc1NC(=O)C(C)N1C(=O)c2ccccc2S1(=O)=O (configuration not stated) was run?
Answer: The activation was 1.1% (inactive).

Question: For CC(C)CCNC(=O)CC1C(=O)N(Cc2ccccc2)C(C)c2nc3ccccc3n21 (configuration not stated), which activation is on record?
Answer: Its activation is -1% (inactive).

Question: CC(C)CC(=O)NC(=S)NNC(=O)c1cccc([N+](=O)[O-])c1 was tested. Which activation did it give?
Answer: The activation was 55% (active).

Question: Cc1onc(-c2ccccc2)c1C(=O)N=C(N)c1ccc(Cl)cc1 was tested. Which activation did it give?
Answer: Its activation is 2.16% (inactive).

Question: With CCOc1cc(/C=N/NC(=O)c2c(C)nc3ccc(Cl)cn23)ccc1O as the compound, how does the activation read?
Answer: Its activation is -0.91% (inactive).

Question: CC(=O)Nc1ccccc1Sc1ccc2c3c(cccc13)C(=O)N(c1ccc(C)cc1)C2=O was tested. Which activation did it give?
Answer: Its activation is 87.7% (active).

Question: For CC(=O)NC12CC3CC(C1)CC(C(=O)N1CCN(S(=O)(=O)c4cccs4)CC1)(C3)C2, which activation is on record?
Answer: Its activation is -0.5% (inactive).

Question: With Cc1cccn2c(=O)c(/C=C(\C#N)C(N)=O)c(N3CCCCCC3)nc12 as the compound, how does the activation read?
Answer: Its activation is -2.5% (inactive).

Question: With CCCCCCCCCCCCN1C(=O)CSC1c1cccnc1 (configuration not stated) as the compound, how does the activation read?
Answer: The activation was 1.06% (inactive).

Question: Which activation does the source give for Cn1cccc1/C=C1\SC(=S)N(NC(=O)c2ccc(Cl)cc2)C1=O here?
Answer: Its activation is 0.66% (inactive).

Question: For Cc1ccc(-c2ccnc3[nH]n(-c4ccccc4)c(=O)c23)cc1, which activation is on record?
Answer: Its activation is 0.1% (inactive).

Question: For Cc1ccc(NC(=O)CSc2nc(=O)n(CCN(C)C)c3c2CCCC3)c(C)c1, which activation is on record?
Answer: Its activation is -0.4% (inactive).

Question: Which activation does the source give for Cc1ccc(CN(C)C[C@@H]2OCc3cnnn3CCCC(=O)N([C@@H](C)CO)C[C@H]2C)cc1 here?
Answer: Its activation is 0.05% (inactive).

Question: How did the activation turn out when O=C(CCN1CCN(c2ccccc2)CC1)NNC(=S)Nc1ccccc1 was run?
Answer: The activation was -0.17% (inactive).

Question: Which activation does the source give for Cc1cccc(C(C)C)c1NC(=O)COC(=O)C1CC(=O)N(Cc2ccccc2)C1 (configuration not stated) here?
Answer: Its activation is -1.23% (inactive).

Question: Which activation does the source give for O=S(=O)(c1cccc(C(F)(F)F)c1)N1c2ccccc2-n2cccc2C1c1cccnc1 (configuration not stated) here?
Answer: Its activation is 138% (active).

Question: Which activation does the source give for CCN(Cc1nc2ccccc2c(=O)[nH]1)Cc1cc(=O)oc2cc(C)c(C)cc12 here?
Answer: Its activation is -0.08% (inactive).

Question: For COc1ccc(C)cc1N(CC(=O)N1CCCC1)S(=O)(=O)c1ccccc1, which activation is on record?
Answer: The activation was -0.01% (inactive).

Question: With OC(COCCC12CC3CC(CC(C3)C1)C2)CN1CCCCC1 (configuration not stated) as the compound, how does the activation read?
Answer: The activation was 0.79% (inactive).

Question: With CN(C(=O)COC(=O)c1ccc(Br)o1)c1c(N)n(Cc2ccccc2)c(=O)[nH]c1=O as the compound, how does the activation read?
Answer: Its activation is 1.22% (inactive).

Question: How did the activation turn out when COc1ccc(C(=O)NC(=S)NNC(=O)c2c(-c3ccccc3)noc2C)cc1 was run?
Answer: Its activation is 99.3% (active).

Question: For CN(C)c1ccc(/C=C2\NC(=S)N(Cc3ccccc3)C2=O)cc1, which activation is on record?
Answer: Its activation is 191% (active).

Question: For Cc1cnc(C(=O)Oc2cccc(Cl)c2Cl)cn1, which activation is on record?
Answer: Its activation is -0.24% (inactive).

Question: Which activation does the source give for CC(OC(=O)CN1C(=O)C2CCCCC2C1=O)C(=O)Nc1ncc(Cl)cc1Cl (configuration not stated) here?
Answer: The activation was 0.41% (inactive).

Question: How did the activation turn out when COC(=O)C(C)Oc1ccc2c(-c3cccc([N+](=O)[O-])c3)cc(=O)oc2c1 (configuration not stated) was run?
Answer: The activation was -3.43% (inactive).

Question: How did the activation turn out when CCCN(CCC)c1nc2c(C)cccn2c(=O)c1/C=C1/SC(=S)N(Cc2ccco2)C1=O was run?
Answer: Its activation is 36.9% (inactive).

Question: COc1ccc2c(c1)OC(O)(C(F)(F)C(F)F)CC2=O (configuration not stated) was tested. Which activation did it give?
Answer: Its activation is 66.2% (active).

Question: Which activation does the source give for CCCCCCSc1ccc([C@@H]2[C@@H]3C(=O)N(CC)C(=O)[C@@H]3[C@]3(C(=O)OC)CCCCN23)cc1OC here?
Answer: Its activation is 5.06% (inactive).

Question: For CCOc1ccccc1C1CC(c2ccccc2)Nc2nc(N)nn21 (configuration not stated), which activation is on record?
Answer: The activation was 8.41% (inactive).

Question: For CC(OC(=O)c1ccc(NC(=O)CC#N)cc1)C(=O)Nc1ccc(S(=O)(=O)N2CCCC2)cc1 (configuration not stated), which activation is on record?
Answer: The activation was -0.83% (inactive).

Question: How did the activation turn out when Cc1ccc(Nc2c(O)nc[nH]c2=O)cc1C was run?
Answer: Its activation is -0.7% (inactive).

Question: Which activation does the source give for COc1ccc(C(=O)NNC(=S)NC(=O)c2ccccc2)cc1 here?
Answer: The activation was 123% (active).

Question: Which activation does the source give for O=C1/C(=C/c2ccc(F)cc2)SC(=S)N1NS(=O)(=O)c1ccccc1 here?
Answer: The activation was -2.42% (inactive).

Question: How did the activation turn out when COc1ccc(CNC(=O)CN2CCC(n3nnc4cc(F)ccc43)CC2)cc1 was run?
Answer: The activation was 0.03% (inactive).

Question: For Nc1cc(=O)n(Cc2ccccc2)c(=O)n1Cc1ccccc1, which activation is on record?
Answer: Its activation is -0.25% (inactive).

Question: COCCCNC(=S)N(CCN(C)C)Cc1cc2cc3c(cc2[nH]c1=O)OCCO3 was tested. Which activation did it give?
Answer: The activation was 0.16% (inactive).

Question: With CN(CC(=O)Nc1ccccc1F)CC(=O)Nc1ccccc1Br as the compound, how does the activation read?
Answer: The activation was -3.49% (inactive).

Question: CC(C)(C)Nc1c(-c2cccs2)nc2ccccn12 was tested. Which activation did it give?
Answer: The activation was -0.46% (inactive).

Question: How did the activation turn out when CCOC(=O)c1ccc(N/C(=N/S(=O)(=O)c2ccccc2)c2ccccc2)cc1 was run?
Answer: The activation was -1.91% (inactive).
